From PubChem
Most compounds without a hit are left out; they make up all but 13% or so of the library.
Pf growth 48h: Primary qHTS for delayed death inhibitors of the malarial parasite plastid, 48 hour incubation; P. falciparum luciferase growth in erythrocytes, 48 h; Potency, µM (top dose mostly 28.7 µM), usual class: inhibitors; 310,000 compounds, 5.9% hits; AID 504832, 2011
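Luciferase-expressing parasites in RBCs, 2% Hct / 0.1% parasitemia final; RPMI 1640 + 0.5% Albumax; 37 C, 5% CO2, one generation; luminescence read-out, lower signal = inhibition.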
HCMV inh: qHTS Assay for inhibitors of the human cytomegalovirus (HCMV) | HFF cells, HCMV-luciferase reporter, 72 h; hits give low values | activity change, negative = inhibition, % at 57.5 µM | 410,000 compounds, 4.5% hits; in the data active = activity change below about -60%; inconclusive = no clear call, values can overlap the other calls; inactive = above about -39%
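After 16 h attachment at 37C, HFF cells received test compound and HCMV-luciferase (1 PFU/cell); reporter luminescence read 72 h later, data normalized against buffer-only and known inhibitor Salinomycin.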
HCV inhibitor: qHTS Assay for Inhibitors of Hepatitis C Virus (HCV); Huh7.5.1 HCVcc-Cre infection, luciferase reporter, 44 h; Potency, µM (titrated, usually from 41.8 µM), usual class: inhibitors; 340,000 compounds, 3.4% hits; AID 651820, 2012
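Reporter virus HCVcc-Cre (~0.5 moi) infects cells exposed to compound; seeding density 1,000 cells/well with 4 h settling beforehand. Luminescence, 15 sec read, taken 44 h post-infection following a 15 min RT substrate incubation.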
Pf growth 96h: Primary qHTS for delayed death inhibitors of the malarial parasite plastid, 96 hour incubation. P. falciparum luciferase reporter growth, 96 h. Potency, µM (highest dose often 28.7 µM), actives largely listed as inhibitors. 320,000 compounds, 6.9% hits. AID 504834, 2011
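96 h incubation, 37 C, 5% CO2, of luciferase-reporter P. falciparum-infected RBCs (2% hematocrit, 0.05% parasitemia final) with test compounds; endpoint luminescence.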
A number is an active result; 0 = inactive; ? = inconclusive; - = not tested or not shown; ! = not confirmed by another sample. Unless noted, calls follow the shape of the dose curve; as a rule, active = well fitted inhibition curve with a large enough effect; inconclusive = small, poorly fitted or top-dose-only effect, or another doubt; inactive = no such curve, though single readings can be large or run the other way.

SMILES | Pf growth 48h | HCMV inh | HCV inhibitor | Pf growth 96h
COc1ccc(-c2cc(C(=O)N/N=C(\C)c3ccco3)c3ccccc3n2)c(OC)c1 | 9.3µM | 0 | 0 | 13µM
N=c1c(S(=O)(=O)c2ccc(Br)cc2)cc2c(=O)n3ccccc3nc2n1C1CCCC1 | 10µM | 0 | 0 | 12µM
CCOc1ccc(C2C(C(=O)Nc3ccccc3C)=C(C)Nc3nnnn32)cc1 (centres undefined) | - | 0 | - | -
Cc1ccccc1C(=O)Nc1ccc(C(=O)OCc2cc(=O)n3c4c(sc3n2)CCCC4)cc1 | - | 0 | - | -
COc1ccc(Cl)cc1NC(=O)CN(C)C(=O)c1sc2ccccc2c1Cl | ? | 0 | 13µM | ?
COc1ccc(C(C)c2cc3c(cc2OCC(=O)O)OCO3)cc1 (centres undefined) | - | 0 | - | -
COc1ccc(CNC(=O)CN2C(=O)NC3(CCCCCC3)C2=O)cc1OC | 0 | 0 | 0 | 0
O=C(NC(=S)Nc1ccccc1N1CCOCC1)c1ccc(-c2cccc(Cl)c2)o1 | 0 | 0 | 0 | ?
CCn1cnc2c1c(=O)n(CC(=O)NCC(C)C)c(=O)n2Cc1ccccc1 | 0 | 0 | 0 | ?
Cc1cc(C)cc(NC(=O)CSc2ccc(-c3ccccn3)nn2)c1 | ? | 0 | 13µM | ?
CCCCn1cc(S(=O)(=O)c2ccc(CC)cc2)c(=O)c2cc(F)c(N3CCOCC3)cc21 | - | 0 | - | -
COc1ccccc1CCNC(=O)C1CCC(=O)N(Cc2ccccc2OC)C1 (centres undefined) | 0 | 0 | 0 | 0
COc1ccc(-c2cc(C)nc(SCC(=O)c3cccc([N+](=O)[O-])c3)n2)cc1 | ? | 0 | 15.8µM | ?
COc1ccc(C2CC(c3ccccc3O)=NN2C(=O)c2ccccc2)cc1OC (centres undefined) | 6.6µM | 0 | 0 | 4.1µM
O=C(CN1CCN(c2ccc(F)cc2)CC1)c1cccs1 | 0 | 0 | 0 | 0
Cc1cccc(C)c1NC(=O)CSc1nnc(-c2ccncc2)n1Cc1ccco1 | - | 0 | 0 | 0
CCN1/C(=C/c2ccc3cc(C)ccc3[n+]2C)Sc2ccc3sccc3c21 | ? | -96 | ? | 0
COc1ccnc(Oc2ccc(F)cc2)c1C(=O)N/C=N/OCc1c(Cl)cccc1Cl | 12µM | ? | ? | ?
NNc1nc(-c2ccccc2)cc(-c2ccccc2)n1 | ? | 0 | 13µM | 0
CN(C(=O)COC(=O)CCC(=O)c1ccc(Cl)cc1)c1c(N)n(Cc2ccccc2)c(=O)[nH]c1=O | 0 | 0 | 0 | 2.1µM
CC(C)OCCCn1c(=O)c2ccccc2n2c(-c3ccccc3)nnc12 | - | 0 | - | -
Cc1ccn2c(=O)c(C(=O)NC3CCCCC3C)c(O)nc2c1 (centres undefined) | 2.3µM | 0 | ? | ?
CC1CCC(C(=O)c2c(O)c3ccccc3oc2=O)CC1 (centres undefined) | - | -100 | ? | 0
CCC1=C(OC(=O)N(CC)CC)N2C(=O)OC(=NCC(=O)OC)[C@]2(C)[C@H]2C1=CC[C@H]1C(=O)N(CC(=O)OC)C(=O)[C@H]12 | 0 | 0 | 0 | 0
O=C(Cn1c(=O)sc2ccccc21)Nc1ccccc1 | 0 | 0 | 0 | 0
SMILES | Pf growth 48h | HCMV inh | HCV inhibitor | Pf growth 96h
CCOc1ccccc1/C=C/c1onc(C)c1S(=O)(=O)N1CCC(C(=O)N2CCCCC2)CC1 | - | 0 | - | -
COc1ccc(N(C)S(=O)(=O)c2cccc(C(=O)NCc3ccc(C)cc3)c2)cc1 | 0 | 0 | ? | 5.9µM
CCOC(=O)c1ccc(NC(=O)c2ccc(CN3CCc4ccccc4C3)cc2)cc1 | ? | 0 | 1.4µM | 0
Cc1cccc(OC(=O)c2cc(-c3ccc(Cl)cc3)on2)c1C | - | 0 | - | -
Cc1ccc(C)n1C1C(=O)N(C)c2ccc(Cl)cc21 (centres undefined) | - | 0 | - | -
COc1ccc(S(=O)(=O)N2CCCCCC2)cc1N(C)S(=O)(=O)c1ccc(C)cc1 | 0 | -77.2 | ? | 10.4µM
O=C(c1ccc2c(=O)n(-c3ccccc3)c(=S)[nH]c2c1)N1CCCCC1 | 0 | -92.4 | ? | 0
COc1ccc(OC)c(-c2cn(S(=O)(=O)c3ccccc3)nc2N)c1 | - | 0 | 0 | 14.7µM
COc1ccc(C(=O)NCC(=O)N2CC=C(c3ccccc3)CC2)cc1OC | ? | 0 | ? | 0
Cc1ccc(SCC(=O)NCCCc2ccccc2)cc1 | 0 | ? | 0 | 0
CCOC(=O)N1CCN(C(=O)c2ccc(-n3c(C)ccc3C)cc2)CC1 | ? | 0 | 0 | 10µM
Cc1ccc(NC(=O)C(NC2CCCc3ccccc32)c2ccccc2)cc1Cl (centres undefined) | ? | 0 | 0 | ?
O=C(CC1C(=O)NCCN1Cc1ccc(-c2ccccc2)cc1)NCc1ccccc1 (centres undefined) | 0 | 0 | 0 | 6.6µM
COc1ccc(N/C(=N/c2nc(C)cc(C)n2)NC(=O)Nc2ccc(Cl)c(Cl)c2)c(OC)c1 | 11.7µM | 0 | 0 | 10.4µM
Cc1nc2ccccn2c1C(=O)/C=C/c1ccc(F)cc1 | 0 | 0 | 0 | ?
CCOC(=O)C1=C(C)N(CCCC(=O)O)C(=O)NC1c1ccccc1 (centres undefined) | - | 0 | ? | -
O=C1NCCN1c1ccccc1 | - | -79 | 0 | -
Cc1nc2nc(SCC(=O)c3cccc([N+](=O)[O-])c3)[nH]c2cc1Br | ? | 0 | 0 | 11.7µM
CCN(CC)c1ccc(C(=O)Nc2ccc3nc(N(CC)CC)cc(C)c3c2)cc1 | - | -67 | - | -
O=C1[C@@H]2CSC(c3ccc(F)cc3)N2C(=O)N1c1ccc(Cl)cc1 (some centres undefined) | - | 0 | - | -
O=C(c1ccc2c(=O)n(-c3ccccc3)c(=S)[nH]c2c1)N1CCN(c2ccccc2)CC1 | ? | 0 | 11.2µM | 0
COc1cc(NC(=O)CCc2nc3cccnc3n2Cc2cccs2)cc(OC)c1OC | - | 0 | - | -
COc1ccc(N(CC(=O)N2CCCCC2)S(=O)(=O)c2ccc(OC)c(OC)c2)cc1 | - | 0 | - | -
COc1ccc(C2C(C(C)=O)=C(O)C(=O)N2CCO)c(OC)c1 (centres undefined) | 0 | 0 | 0 | 12µM
Cn1c(=O)n(C/C=C/c2ccccc2)c(=O)c2c1nc1n2CCCN1c1ccc(F)cc1 | 12µM | 0 | 11µM | ?
SMILES | Pf growth 48h | HCMV inh | HCV inhibitor | Pf growth 96h
Cc1ccc(-c2[nH]ncc2/C=N/n2c(C)nc3ccccc3c2=O)cc1 | 0 | 0 | 0 | 0
CCOC(=O)[C@@H]1[C@H]2COc3ccc(Br)cc3[C@H]2N2C(=O)N(c3ccc(Br)cc3)C(=O)[C@]12C | ? | - | 32µM | ?
O=C(NC1CCCC1)C(C1CC1)n1c(-c2ccncc2)nc2ccccc21 (centres undefined) | - | 0 | - | -
CCCCCCN(C(=O)CCCCCN1C(=O)NC(c2ccc(-c3ccccc3)cc2)C(C(=O)OCc2ccccc2)=C1C)C(C(=O)NCCCC)c1ccccn1 (centres undefined) | 2.9µM | 0 | - | 2.3µM
NC(=O)c1ccc2nc(NC(=O)c3ccc(N)cc3)sc2c1 | 0 | 0 | 0 | 12µM
CC(=O)N1CCN(C(=O)c2ccc(C(=O)c3ccccc3)cc2)CC1 | 0 | 0 | 0 | 0
Cc1ccccc1CNC(=O)c1cc2cc(S(=O)(=O)N3CCCCC3)ccc2n1C | - | 0 | - | -
Cc1ccc(-c2nc3sc(CCNC(=O)c4ccc(Br)o4)c(C)n3n2)cc1 | - | 0 | - | -
